Reference: PubChem BioAssay (Tox21)
Inconclusive results are not listed. Activity calls are given as the source filed them. Unless noted, the call rests on the fitted dose curve; in most records, active means well fitted curve in the direction sought with a large enough effect in the repeat runs; inconclusive means weak or mixed curves; inactive means no such curve, though single readings can be large; an effect the other way counts as inactive or inconclusive.

Tests used:
[1] = qHTS assay to identify small molecule HDAC inhibitors - cell viability counter screen (AID 1259365); further: series mostly up to about 92 µM; nearly all actives have a fitted effect of over 50% in size
In short: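 Wild-type HCT-116 cells, 1,500/well, cultured overnight, then compound-treated 2 h at 37 C. Viability measured as ATP luminescence with CellTiter-Glo after 30 min at room temperature.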

[2] = qHTS assay to identify small molecule agonists of the sonic hedgehog signaling (Shh) pathway - cell viability counter screen (AID 1259366); further: nearly all actives have a fitted effect of over 50% in size
In short: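 NIH/3T3-derived Gli1-Luc reporter cells, 2,000 per well, received compound after 4 h and were treated about 23 h at 37C. Viability measured in the same wells by CellTiter-Fluor fluorescence after 1 h.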

[3] = qHTS assay to identify small molecule antagonists of the sonic hedgehog signaling (Shh) pathway - cell viability counter screen (AID 1259367); further: nearly all actives have a fitted effect of over 55% in size
In short: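 CellTiter-Fluor signal in conditioned medium-stimulated 3T3 Gli1-Luc cells, 23 hr compound exposure, 37C.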

[4] = qHTS assay to identify small molecule agonists of the sonic hedgehog signaling (Shh) pathway (AID 1259368; calls by dose curve;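 further: NIH/3T3-derived 3T3Gli1-Luc cells carrying a stable Gli1-driven firefly luciferase reporter; series mostly up to about 92 µM; nearly all actives have a fitted effect of over 15% in size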)
In short: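 Cells of a mouse NIH/3T3 clone stably expressing luciferase under the Gli1 transcriptional response element are exposed to test chemicals for 24 hr at 37 C. Pathway activation is detected as a rise in luminescence.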

[5] = qHTS assay to identify small molecule antagonists of the sonic hedgehog signaling (Shh) pathway (AID 1259369; calls by dose curve; further: nearly all actives have a fitted effect of over 45% in size)
In short: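 Cells are plated and held 4hr at 37 C, compounds (DMSO) are pinned in, conditioned medium is added to stimulate the pathway, and after 24hr luciferase reagent is added for 30min before luminescence is read.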

[6] = biological target: Estrogen receptor beta (Homo sapiens) (UniProt Q92731); assay: qHTS assay to identify small molecule agonists of the estrogen receptor beta (ER-beta) signaling pathway (AID 1259377; active means well fitted activation curve with a large enough effect in the signal ratio in the repeat runs, not every such curve was filed as active; the % refers to the signal ratio)
Sequence of Estrogen receptor beta (Homo sapiens) (Q92731 whole entry, looked up): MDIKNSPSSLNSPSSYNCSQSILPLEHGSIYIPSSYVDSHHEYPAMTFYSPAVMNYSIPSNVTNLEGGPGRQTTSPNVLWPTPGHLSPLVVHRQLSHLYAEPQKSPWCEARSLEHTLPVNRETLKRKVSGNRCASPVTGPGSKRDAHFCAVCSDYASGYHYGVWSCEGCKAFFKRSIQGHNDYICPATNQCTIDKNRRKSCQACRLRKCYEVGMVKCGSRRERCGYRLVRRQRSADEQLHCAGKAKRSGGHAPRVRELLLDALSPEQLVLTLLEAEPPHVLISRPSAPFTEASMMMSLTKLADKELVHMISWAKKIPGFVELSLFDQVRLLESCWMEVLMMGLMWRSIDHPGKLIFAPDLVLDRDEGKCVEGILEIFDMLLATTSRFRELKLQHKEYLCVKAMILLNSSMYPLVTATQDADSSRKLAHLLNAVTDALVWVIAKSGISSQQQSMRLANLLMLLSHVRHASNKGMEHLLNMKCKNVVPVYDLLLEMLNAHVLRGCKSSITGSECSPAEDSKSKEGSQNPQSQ
In short: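 ER-beta-UAS-bla HEK293T cells in medium with 2% charcoal-stripped FBS were exposed to compounds for 16 h at 37C. Beta-lactamase reporter activity was read as fluorescence after 2 h with LiveBLAzer B/G FRET substrate at room temperature.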

[7] = biological target: Estrogen receptor beta (Homo sapiens) (UniProt Q92731); assay: qHTS assay to identify small molecule antagonists of the estrogen receptor beta (ER-beta) signaling pathway (AID 1259378; active means well fitted inhibition curve with a large enough effect in the signal ratio in the repeat runs, not every such curve was filed as active; the % refers to the signal ratio)
In short: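 Antagonist mode: compounds added to beta-lactamase reporter HEK293T ER-beta-UAS cells stimulated with E2 (1nM final), 16 hr at 37C. LiveBLAzer B/G FRET substrate, 2 hours room temperature, fluorescence read-out.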

[8] = qHTS assay to identify small molecule agonists of the androgen receptor (AR) signaling pathway in the presence of an antagonist - cell viability counter screen (AID 1259379);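 further: MDA-kb2 human breast cancer cells carrying an MMTV luciferase reporter; series mostly up to about 92 µM; nearly all actives have a fitted effect of over 25% in size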
In short: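 Cytotoxicity is assessed by CellTiter-Fluor in MDA-kb2 cells carrying an MMTV-driven luciferase reporter. Cells receive 3.0uM nilutamide plus compounds at 15 concentrations and incubate 16 hr at 37C without CO2 before fluorescence reading.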

[9] = qHTS assay to identify small molecule agonists of the estrogen receptor beta (ER-beta) signaling pathway - cell viability counter screen (AID 1259380); further: nearly all actives have a fitted effect of over 30% in size
In short: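 Cytotoxicity is measured in parallel with the reporter screen: after 16 hr compound exposure at 37C and a 2 hr LiveBLAzer step, CellTiter-Glo is added to the same ER-beta-UAS-bla HEK293T wells and luminescence read after 30 min.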
On the % scale 0 is the no-effect control and ±100 the full control effect.

CCC(C)SSC(C)CC (configuration not stated)
inactive: outcome [1] | outcome [2] | outcome [3] | outcome [4] | Potency [5] | Potency [6] | outcome [7] | outcome [8] | Potency [9]

C=CCON/C(CCC)=C1\C(=O)CC(C)(C)C(C(=O)OC)=C1O
inactive: outcome [1] | outcome [2] | outcome [3] | outcome [4] | Potency [5] | Potency [6] | outcome [7] | outcome [8] | Potency [9]

CCN1CCN(C(=O)N[C@@H](C(=O)N[C@@H]2C(=O)N3[C@@H]2SC(C)(C)[C@H]3C(=O)O)c2ccccc2)C(=O)C1=O
inactive: outcome [1] | outcome [2] | outcome [3] | outcome [4] | Potency [5] | Potency [6] | outcome [7] | outcome [8]

O=S(=O)(O)CC(O)CCl (configuration not stated)
inactive: outcome [1] | outcome [2] | outcome [3] | outcome [4] | Potency [5] | Potency [6] | outcome [7] | outcome [8] | Potency [9]

CCOC(=O)CN1CCCC1=O
inactive: outcome [1] | outcome [2] | outcome [3] | outcome [4] | Potency [5] | Potency [6] | outcome [7] | outcome [8]

COc1cc2nc(N3CCN(C(=O)C4CCCO4)CC3)nc(N)c2cc1OC (configuration not stated)
inactive: outcome [1] | outcome [2] | outcome [3] | outcome [4] | Potency [5] | Potency [6] | outcome [7] | outcome [8] | Potency [9]

CCO/C=C1\N=C(c2ccccc2)OC1=O
inactive: outcome [1] | outcome [2] | outcome [3] | outcome [4] | Potency [5] | Potency [6] | outcome [7] | outcome [8] | Potency [9]

COc1cnc(NS(=O)(=O)c2ccc(N)cc2)nc1
inactive: outcome [1] | outcome [2] | outcome [3] | outcome [4] | Potency [5] | Potency [6] | outcome [7] | outcome [8] | Potency [9]

O=c1[nH]c(=O)c2cn[nH]c2[nH]1
inactive: outcome [1] | outcome [2] | outcome [3] | outcome [4] | Potency [5] | Potency [6] | outcome [7] | outcome [8] | Potency [9]

C=CCCCCCCCCCCCCCC
inactive: activity change, negative = cytotoxicity [1] 1.69% [at 19 µM] | viability change, negative = cytotoxic [2] -2.14% [at 19 µM] | viability change, negative = cytotoxic [3] -0.0329% [at 19 µM] | activity change [4] -0.591% [at 18.9 µM] | activity change, negative = inhibition [5] 8.65% [at 19 µM] | activation [6] 1.28% [at 19 µM] | activity, negative = inhibition [7] 2.19% [at 19 µM] | activity change, negative = cytotoxicity [8] -2.34% [at 19 µM]

COC(=O)c1ccc(C(=O)O)cc1
inactive: outcome [1] | outcome [2] | outcome [3] | outcome [4] | Potency [5] | Potency [6] | outcome [7] | outcome [8] | Potency [9]

COc1ccccc1N1CCN(CC(O)COc2cc(OC)c(OC)c(OC)c2)CC1 (configuration not stated)
inactive: outcome [1] | outcome [2] | outcome [3] | outcome [4] | Potency [5] | Potency [6] | outcome [7] | outcome [8] | Potency [9]

Cc1cc(N)no1
inactive: outcome [1] | outcome [2] | outcome [3] | outcome [4] | Potency [5] | Potency [6] | outcome [7] | outcome [8]

CC(C)OCCO
inactive: outcome [1] | outcome [2] | outcome [3] | outcome [4] | Potency [5] | Potency [6] | outcome [7] | outcome [8]

COC(=O)/C=C(\C)CCC=C(C)C
inactive: outcome [1] | outcome [2] | outcome [3] | outcome [4] | Potency [5] | Potency [6] | outcome [7] | outcome [8] | Potency [9]

CC1(C)CC(N)CC(C)(C)N1
inactive: outcome [1] | outcome [2] | outcome [3] | outcome [4] | Potency [5] | Potency [6] | outcome [7] | outcome [8]

C/C=C/C(=O)CCCC
inactive: outcome [1] | outcome [2] | outcome [3] | outcome [4] | Potency [5] | Potency [6] | outcome [7] | outcome [8] | Potency [9]

CCCCN(CCCC)CCCCCCN(CCCC)CCCC
inactive: outcome [1] | outcome [2] | outcome [3] | outcome [4] | Potency [5] | Potency [6] | outcome [7] | outcome [8] | Potency [9]

O=C1CC2(CCCC2)CC(=O)N1CCNCC1COc2ccccc2O1 (configuration not stated)
inactive: outcome [1] | outcome [2] | outcome [3] | outcome [4] | Potency [5] | Potency [6] | outcome [7] | outcome [8] | Potency [9]

CCCCCCCCCCCC(C)=O
inactive: outcome [1] | outcome [2] | outcome [3] | outcome [4] | Potency [5] | Potency [6] | outcome [7] | outcome [8] | Potency [9]

CCCCN1C(=O)c2ccccc2C1=O
inactive: outcome [1] | outcome [2] | outcome [3] | outcome [4] | Potency [5] | Potency [6] | outcome [7] | outcome [8] | Potency [9]

O=C(O)COc1ccc2ccccc2c1
inactive: outcome [1] | outcome [2] | outcome [3] | outcome [4] | Potency [5] | Potency [6] | outcome [7] | outcome [8] | Potency [9]

BrCCOc1ccccc1
inactive: outcome [1] | outcome [2] | outcome [3] | outcome [4] | Potency [5] | Potency [6] | outcome [7] | outcome [8]

CC[C@@]1(c2ccccc2)NC(=O)N(C)C1=O
inactive: outcome [1] | outcome [2] | outcome [3] | outcome [4] | Potency [5] | Potency [6] | outcome [7] | outcome [8] | Potency [9]

CC(C)(C)C(=O)CC(=O)C(C)(C)C
inactive: outcome [1] | outcome [2] | outcome [3] | outcome [4] | Potency [5] | Potency [6] | outcome [7] | outcome [8] | Potency [9]

CC(C)(Sc1cc(C(C)(C)C)c(O)c(C(C)(C)C)c1)Sc1cc(C(C)(C)C)c(O)c(C(C)(C)C)c1
inactive: outcome [1] | outcome [2] | outcome [3] | outcome [4] | Potency [5] | Potency [6] | outcome [7] | outcome [8] | Potency [9]
